Results on 13 molecules are retold here after PubChem BioAssay (NCI).

Compounds without any hit were thinned out: in the full panel of roughly 83,000, 20% have a hit.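 Percent growth is the endpoint: 0 to 100 indicates growth inhibition (40 means 60% inhibition), 0 means no net growth, and negative values indicate cell death.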 A number with no mark means an inactive call. Rule for the calls: active = growth percent below 10; inactive = the rest.

The test relates to EKVX NSCLC. Nature of the test: NCI-60 one-dose screen, 48 h (100 = growth as untreated, 0 = no growth, -100 = all killed). The settings on record: 10 µM.
As for `COc1ccccc1Cn1cc2c(c1)-c1oncc1CC2`, the growth was 20.8%.
Under `CC1=NN(c2cccc(Cl)c2)C(=O)/C1=C\c1cn(-c2nc(N3CCOCC3)nc(N3CCOCC3)n2)c2ccccc12` stands 105%.
Regarding `NC(=O)c1c(Nc2ccccc2)nn2cc(-c3nc4ccccc4s3)c(N)nc12`, the growth was 89.5%.
In the case of `COc1cc(/C(=C2/O[C@@H]([C@H]3COC(C)(C)O3)[C@H]3OC(C)(C)O[C@@H]23)c2ccc3c(c2)OCO3)cc(OC)c1OC` it was 74.3%; in that of `O=C(N/N=C/c1coc2ccccc2c1=O)c1cc2oc(-c3ccccc3)cc2[nH]1`, 90.5%; in that of `CCCCCCCCCC[N+](C)(C)C`, 72.9%.
As to `CCCC(=O)NNc1[nH]c(-c2ccc(OC)cc2)cc1C(=O)OCC`, the growth is 108%.
In the case of `O=C1c2cc([N+](=O)[O-])ccc2-c2cc(Cl)c(NC(=O)C(F)(F)F)cc21` it was 73.3%; in that of `O=C(Nc1cccc(Cn2c(=O)[nH]c3ccc(Oc4ncccn4)cc3c2=O)c1)c1ccc(Cl)cc1`, 52.3%; in that of `CC[C@H](Nc1ncnc2nc[nH]c12)c1nc2cccc(NCc3ccc(C(=O)NO)o3)c2c(=O)n1-c1ccccc1`, 110%.
As for `COc1ccc(NC(=O)/C=C(C)/C=C/C=C(C)/C=C/C2=C(C)CCCC2(C)C)cc1`, the growth was 82.7%.
In the case of `CCCCCCCCc1ccc(OCCOCC[N+](C)(C)CC)cc1` (tested in a mixture with another compound) it was 71%; in that of `COc1cc2c(cc1OC)C(Cc1cc(OC)c(OC)cc1[N+](=O)[O-])=NCC2`, 92.8%.
